Assays:
Experiment in all cases: PBM binding z-score (relative to random genomic background probes); higher = stronger binding; sequences stand for … in GC…GCGATTGACAGCGTAGAATGAAGG
[1] = tested on: PPARg:RXRa DBDmut IVT, anti-RXR (DBD mutation: RXRa K156A/R161A, NR concentration 270 nM, RXRa partner concentration 90 nM)
In short: (§1)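 Scanned fluorescence from custom Agilent 4×180K protein-binding microarrays was regression-normalized. Binding z-scores use random background probes as reference. Ligand-free nuclear receptor dimers were incubated on the arrays for 1 h and detected with antibodies against each partner (one per run).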

[2] = tested on: PPARg:RXRa IVT, anti-PPARg (NR concentration 270 nM, RXRa partner concentration 90 nM)
In short: as §1

[3] = tested on: PPARg DBDmut:RXRa IVT, anti-PPARg (DBD mutation: PPARg1 K132A/R137A, NR concentration 270 nM, RXRa partner concentration 90 nM)
In short: as §1

[4] = tested on: PPARg DBDmut IVT, anti-PPARg (DBD mutation: PPARg1 K132A/R137A, NR concentration 270 nM)
In short: as §1

[5] = tested on: PPARg homodimer (NR concentration 180 nM)
In short: as §1

[6] = tested on: PXR:RXRa (NR concentration 270 nM, RXRa partner concentration 90 nM)
In short: as §1

[7] = tested on: PXR homodimer (NR concentration 270 nM)
In short: as §1

[8] = tested on: RARa:RXR (NR concentration 270 nM, RXRa partner concentration 90 nM)
In short: as §1

[9] = tested on: RARa homodimer (NR concentration 270 nM)
In short: as §1

[10] = tested on: RARb:RXRa (NR concentration 270 nM, RXRa partner concentration 90 nM)
In short: as §1

[11] = tested on: RARb homodimer (NR concentration 270 nM)
In short: as §1

[12] = tested on: RARg:RXRa (NR concentration 270 nM, RXRa partner concentration 90 nM)
In short: as §1

[13] = tested on: RARg homodimer (NR concentration 270 nM)
In short: as §1

[14] = tested on: RXRa DBDmut IVT, anti-RXR (DBD mutation: RXRa K156A/R161A, NR concentration 90 nM)
In short: as §1

[15] = tested on: RXRa homodimer (NR concentration 180 nM)
In short: as §1

[16] = tested on: THRa:RXRa (NR concentration 90 nM, RXRa partner concentration 90 nM)
In short: as §1

[17] = tested on: THRa homodimer (NR concentration 90 nM)
In short: as §1

[18] = tested on: VDR homodimer (NR concentration 270 nM)
In short: as §1

Row | Sequence | PBM binding z-score [1] | PBM binding z-score [2] | PBM binding z-score [3] | PBM binding z-score [4] | PBM binding z-score [5] | PBM binding z-score [6] | PBM binding z-score [7] | PBM binding z-score [8] | PBM binding z-score [9] | PBM binding z-score [10] | PBM binding z-score [11] | PBM binding z-score [12] | PBM binding z-score [13] | PBM binding z-score [14] | PBM binding z-score [15] | PBM binding z-score [16] | PBM binding z-score [17] | PBM binding z-score [18]
1 | CAAACTAGGTCAAGAGGTCAAAGTACGCTTCCCG | 8.34 | 8.65 | 3.41 | 3.08 | 4.62 | 6.26 | 3.22 | 7.37 | 3.18 | 5.45 | 5.69 | 8.23 | 7.27 | 3.15 | 8.07 | 4.23 | 2.61 | 4.76
2 | TCTTGTAGATCAAAGGTTAAGAAGGCCGAAGCCT | 2.13 | 4.06 | 0.462 | 0.582 | 0.29 | 2.19 | 0.104 | 3.33 | -0.0225 | 1.98 | 1.58 | 1.95 | 0.702 | 0.627 | 3.37 | 1.51 | -0.402 | 0.0638
3 | CTACGAAGGTGAACAAGGTCGTTGATTACTATTC | 2.27 | 2.28 | 0.435 | 0.389 | 0.63 | 2.98 | 1.39 | 2.46 | 0.451 | 2.33 | 2.4 | 2.2 | 1.98 | 1.51 | 2.21 | 2.91 | 1.08 | 2.46
4 | ATCGAAATGTCGACGAGGTGAGTATACACCGTTT | -0.343 | 0.676 | 0.668 | 0.692 | -0.253 | -0.067 | 0.0399 | 0.312 | -0.025 | 0.403 | 0.224 | 0.712 | 0.657 | -0.0108 | 0.492 | 1.43 | 0.345 | -0.13
5 | TCATATAGGTAAAGGTGAAAGTCGAACGATATGA | 3.76 | 4.23 | 1.81 | 1.2 | 1.04 | 1.13 | -0.047 | 1.71 | 0.402 | 2.1 | 1.71 | 1.65 | 1.43 | 0.845 | 2.33 | 1.38 | -0.106 | 0.236
6 | GCTTGTAGATCAACGTTAAGAAAGACTAAGCTAA | 1.51 | 0.269 | 0.342 | 0.507 | -0.243 | -0.51 | -0.226 | -0.0818 | -0.208 | -0.508 | -0.408 | -0.256 | -0.209 | 0.0501 | -0.405 | -0.214 | -0.701 | -0.764
7 | GCTAGTTGGCCAGTAAAAGGTCACACACCGGTCG | 0.354 | 1.78 | -0.104 | -0.574 | 3.08 | 4.62 | 0.59 | 5.25 | 0.379 | 4.07 | 5.19 | 5.15 | 4.08 | 0.252 | 5.46 | 3.55 | 1.33 | 1.49
